{"source": "paper PMC5540273", "about": "(PLoS ONE, 2017);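 further: KINOMEscan kinase panel screen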", "conditions_in_all_cases": "concentration: 1 μM, replicates: in singlicate; n = 1", "key": {"[1]": {"system": "T1, DMPK2", "T1 construct": "gene CDC42BPG"}, "[2]": {"system": "DMPK"}, "[3]": {"system": "T2, DRAK1", "T2 construct": "gene STK17A"}, "[4]": {"system": "T3, DRAK2", "T3 construct": "gene STK17B"}, "[5]": {"system": "DYRK1A"}, "[6]": {"system": "DYRK1B"}, "[7]": {"system": "DYRK2"}, "[8]": {"system": "EGFR"}, "[9]": {"system": "EIF2AK1"}, "[10]": {"system": "EPHA1"}}, "data": [{"smiles": "CNCc1ccc2nc(NC(=O)c3ccc(C(C)(C)C)cc3)cn2c1", "values": [{"measurement": "%Inh", "setting": "[1]", "result": 0, "unit": "%"}, {"measurement": "%Inh", "setting": "[2]", "result": 7, "unit": "%"}, {"measurement": "%Inh", "setting": "[3]", "result": 11, "unit": "%"}, {"measurement": "%Inh", "setting": "[4]", "result": 24, "unit": "%"}, {"measurement": "%Inh", "setting": "[5]", "result": 35, "unit": "%"}, {"measurement": "%Inh", "setting": "[6]", "result": 0, "unit": "%"}, {"measurement": "%Inh", "setting": "[7]", "result": 6, "unit": "%"}, {"measurement": "%Inh", "setting": "[8]", "result": 0, "unit": "%"}, {"measurement": "%Inh", "setting": "[9]", "result": 4, "unit": "%"}, {"measurement": "%Inh", "setting": "[10]", "result": 4, "unit": "%"}]}, {"smiles": "O=C1NC(=O)C(c2ccc(Cl)cc2)=C1Nc1ccc(O)cc1", "note": "[SB-340867]", "values": [{"measurement": "%Inh", "setting": "[1]", "result": 0, "unit": "%"}, {"measurement": "%Inh", "setting": "[2]", "result": 0, "unit": "%"}, {"measurement": "%Inh", "setting": "[3]", "result": 0, "unit": "%"}, {"measurement": "%Inh", "setting": "[4]", "result": 0, "unit": "%"}, {"measurement": "%Inh", "setting": "[5]", "result": 1, "unit": "%"}, {"measurement": "%Inh", "setting": "[6]", "result": 0, "unit": "%"}, {"measurement": "%Inh", "setting": "[7]", "result": 0, "unit": "%"}, {"measurement": "%Inh", "setting": "[8]", "result": 5, "unit": "%"}, {"measurement": "%Inh", "setting": "[9]", "result": 0, "unit": "%"}, {"measurement": "%Inh", "setting": "[10]", "result": 16, "unit": "%"}]}, {"smiles": "Cc1ccc(NC(=O)Nc2ccc(Cl)cc2)cc1-c1ccc(C(=O)Nc2ccncc2)cc1", "note": "[GSK1398472]", "values": [{"measurement": "%Inh", "setting": "[1]", "result": 63, "unit": "%"}, {"measurement": "%Inh", "setting": "[2]", "result": 0, "unit": "%"}, {"measurement": "%Inh", "setting": "[3]", "result": 3, "unit": "%"}, {"measurement": "%Inh", "setting": "[4]", "result": 0, "unit": "%"}, {"measurement": "%Inh", "setting": "[5]", "result": 19, "unit": "%"}, {"measurement": "%Inh", "setting": "[6]", "result": 0, "unit": "%"}, {"measurement": "%Inh", "setting": "[7]", "result": 0, "unit": "%"}, {"measurement": "%Inh", "setting": "[8]", "result": 24, "unit": "%"}, {"measurement": "%Inh", "setting": "[9]", "result": 0, "unit": "%"}, {"measurement": "%Inh", "setting": "[10]", "result": 12, "unit": "%"}]}, {"smiles": "CCc1ccc(-c2ccc3c(c2)-c2n[nH]cc2S(=O)(=O)N3C)cc1", "values": [{"measurement": "%Inh", "setting": "[1]", "result": 0, "unit": "%"}, {"measurement": "%Inh", "setting": "[2]", "result": 0, "unit": "%"}, {"measurement": "%Inh", "setting": "[3]", "result": 0, "unit": "%"}, {"measurement": "%Inh", "setting": "[4]", "result": 0, "unit": "%"}, {"measurement": "%Inh", "setting": "[5]", "result": 0, "unit": "%"}, {"measurement": "%Inh", "setting": "[6]", "result": 11, "unit": "%"}, {"measurement": "%Inh", "setting": "[7]", "result": 0, "unit": "%"}, {"measurement": "%Inh", "setting": "[8]", "result": 0, "unit": "%"}, {"measurement": "%Inh", "setting": "[9]", "result": 0, "unit": "%"}, {"measurement": "%Inh", "setting": "[10]", "result": 11, "unit": "%"}]}, {"smiles": "Cc1nccc(-c2c(-c3ccc(F)cc3)ncn2CCCN2CCOCC2)n1.Cl", "note": "[SB-282975]", "values": [{"measurement": "%Inh", "setting": "[1]", "result": 9, "unit": "%"}, {"measurement": "%Inh", "setting": "[2]", "result": 22, "unit": "%"}, {"measurement": "%Inh", "setting": "[3]", "result": 14, "unit": "%"}, {"measurement": "%Inh", "setting": "[4]", "result": 22, "unit": "%"}, {"measurement": "%Inh", "setting": "[5]", "result": 17, "unit": "%"}, {"measurement": "%Inh", "setting": "[6]", "result": 34, "unit": "%"}, {"measurement": "%Inh", "setting": "[7]", "result": 0, "unit": "%"}, {"measurement": "%Inh", "setting": "[8]", "result": 17, "unit": "%"}, {"measurement": "%Inh", "setting": "[9]", "result": 14, "unit": "%"}, {"measurement": "%Inh", "setting": "[10]", "result": 24, "unit": "%"}]}]}
